# The source made the active and inactive calls.
# Test: plasmodial surface anion channel blockers, osmotic lysis – cell-based, P. falciparum Indochina, OD700, 18 h, primary screen (AID 1157)
# Settings: P. falciparum Indochina infected erythrocytes, osmotic lysis OD700, 18 h; higher = more signal, called active from +8 up or from −8 down
row,SMILES,z-score
1,C=CCN1C(=O)[C@@]2(Cc3ccccc31)N=C(c1ccc(OCCCO)cc1)O[C@H]2c1ccccc1,1.35 (inactive)
2,[N-]=[N+]=Nc1ccccc1[C@@H]1OC(c2ccc(OCCCO)cc2)=N[C@]1(CCS(=O)(=O)c1ccccc1)C(N)=O,5.2 (inactive)
3,CN(C)C(=O)[C@@]1(CCS(=O)(=O)c2ccccc2)COC(c2ccc(OCCCO)cc2)=N1,1.26 (inactive)
4,CCOC(=O)C[C@H]1[C@H](OC(=O)c2cc3ccccc3oc2=O)[C@@H](NC(=O)c2ccccc2)c2cc(OCCCO)ccc2N1C(=O)c1ccc2ccccc2n1,0.599 (inactive)
5,C=CCOC(=O)[C@H]1[C@@H]2C(=O)O[C@@H](c3ccccc3)[C@@H](c3ccccc3)N2[C@@H](c2ccc(OCCOC(=O)[C@H]3C[C@H]4C(=O)N[C@@H](CCCCNC(C)=O)C(=O)N4[C@H]3c3cccc(OCCO)c3)cc2)[C@]12C(=O)Nc1ccccc12,1.01 (inactive)
6,CC(C)C(CO)N1C(=O)[C@@H]2C3C(=O)OCCC/C=C\[C@H]3OC23C=CCN(CCN2CCOCC2)C(=O)[C@@H]13 (stereo not given in full),0.16 (inactive)
7,O=C(NCCN1CCOCC1)C1N=C(c2ccc(OCCCO)cc2)N(c2ccccc2)O1 (stereo not given),0.399 (inactive)
8,COC(=O)[C@@]1(Cc2ccccc2)[C@H]2c3cc(C(=O)N4CCCC4)n(Cc4ccc(S(C)(=O)=O)cc4)c3C[C@H]2CN1C(=O)c1ccccc1,0.742 (inactive)
9,O=C1[C@@]23C=C(Br)[C@H](C[C@@H]2CCOC3)[C@@]12CO2,0.0369 (inactive)
10,O=C(c1ccccc1)N1C(=O)[C@]2(COC(c3ccc(OCCCO)cc3)=N2)Cc2ccccc21,1.35 (inactive)

# From PubChem BioAssay
